The values that follow come from PubChem BioAssay (NCATS).

Results filed as inconclusive are left out. Activity calls are given as the source filed them. Calls follow the shape of the dose curve; as a rule, active = well fitted curve in the direction sought with a large enough effect; inconclusive = small, poorly fitted or top-dose-only effect, or another doubt; inactive = no such curve, though single readings can be large; an effect the other way counts as inactive or inconclusive.

In test [1] the test system is Zika virus NS2B-NS3 protease. In words: Primary screen GU AMC qHTS for Zika virus inhibitors (AID 1347154). Also: nearly all actives have a fitted effect of over 70% in size. In short, it runs like this:
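Unlinked Zika NS2B hydrophilic domain–NS3 protease complex at 25 nM in 10 mM Tris-HCl pH 8.0, 0.01% Tween 20, with an AMC peptide substrate. Fluorescence change (340/450 nm) over 15 min at room temperature, normalized to controls, fitted to 4-parameter Hill.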
(In general: In qHTS, concentration-response curves come from the screen itself.)

Test [2] is described as follows: qHTS to identify inhibitors of the type 1 interferon - major histocompatibility complex class I in skeletal muscle: primary screen against the NCATS Mechanism Interrogation Plate v5.0 (MIPE) Libary (AID 1347411). Also: nearly all actives have a fitted effect of over 65% in size. Also: potency is read from the fitted curve at half-maximal effect. The essentials: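 Immortalized human C25cl48 myoblasts with HiBit knocked into endogenous HLA-B*08:01 were stimulated with 4.0 ng/ml IFN-beta and exposed to compounds (11-point 1:3 titration, top 46 uM final) for 24 hrs at 37 C; HiBiT lytic luminescence measured.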

A short description of test [3]: qHTS to identify inhibitors of the type 1 interferon - major histocompatibility complex class I in skeletal muscle: primary screen against the NCATS Pharmaceutical Collection (AID 1347407).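 Also: luminescence of HiBiT knocked into endogenous HLA-B as interferon-induced MHC class I level.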 In short, it runs like this:
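Compounds […] were added to CRISPR-engineered HLA-B-HiBiT C25cl48 human myoblasts with 4.0 ng/ml IFN-beta. After 24 hrs at 37 C, cells were lysed and HiBiT luminescence measured.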

Test [4] deals with Protein phosphatase 1D (Homo sapiens) (UniProt O15297). Nature of the test: RapidFire Mass Spectrometry qHTS Assay for Modulators of WT P53-Induced Phosphatase 1 (WIP1) (AID 1347424).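 Also: amount of dephosphorylated VEPPL-S-QETFS peptide product formed by WIP1; series mostly up to about 63 µM.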 In short, it runs like this: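 10 nM WIP1 preincubated with compounds 1 hr at room temperature in pH 7.5 Tris buffer with 30 mM MgCl2, 1 mM TCEP; 2 uM VEPPL-pS-QETFS phosphopeptide for 5 min, formic acid quench; dephosphorylated product quantified by RapidFire MS against labelled standard.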
Sequence of Protein phosphatase 1D (Homo sapiens) (O15297 whole entry, looked up): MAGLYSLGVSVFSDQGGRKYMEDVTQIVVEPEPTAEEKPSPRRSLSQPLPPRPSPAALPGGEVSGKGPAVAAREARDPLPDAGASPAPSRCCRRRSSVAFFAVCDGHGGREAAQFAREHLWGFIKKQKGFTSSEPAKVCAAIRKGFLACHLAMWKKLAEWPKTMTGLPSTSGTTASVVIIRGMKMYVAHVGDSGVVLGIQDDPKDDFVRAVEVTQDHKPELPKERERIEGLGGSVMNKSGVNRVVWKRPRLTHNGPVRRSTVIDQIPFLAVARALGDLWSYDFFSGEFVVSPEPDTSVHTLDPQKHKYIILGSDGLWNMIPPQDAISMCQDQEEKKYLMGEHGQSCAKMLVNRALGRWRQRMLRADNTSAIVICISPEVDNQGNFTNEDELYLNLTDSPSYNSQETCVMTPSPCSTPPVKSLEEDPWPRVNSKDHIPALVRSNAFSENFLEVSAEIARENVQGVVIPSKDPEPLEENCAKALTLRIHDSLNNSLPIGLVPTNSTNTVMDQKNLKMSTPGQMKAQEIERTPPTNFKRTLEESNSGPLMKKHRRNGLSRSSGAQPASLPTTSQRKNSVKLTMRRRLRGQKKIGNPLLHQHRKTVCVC

Test [5] in a line: Validation qHTS assay for inhibitors of Activation Induced Cytidine Deaminase (AID): UDG Counterscreen signal (AID 1347427). In short, it runs like this:
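Counterscreen read of UDG activity (2 U/mL, 4/3x) in the FRET deamination format with AID (1 uM, 4/3x), DJC20/DJC23 substrates (250 nM, 4x), 4 h at room temperature. NaOH stop, fluorescence at 560 ex/665 em.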

Test [6] concerns Zika virus NS2B-NS3 protease (linked construct). Nature of the test: Primary screen NINDS Rhodamine qHTS for Zika virus inhibitors (AID 1347160). Also: nearly all actives have a fitted effect of over 55% in size. In short, it runs like this: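 In 10 mM Tris-HCl pH 8.0 containing 0.01% Tween 20, linked NS2B-NS3 protease (25 nM final) is exposed to test compounds for 15 min. Cleavage of 1.5 microM Rhodamine110 substrate is tracked by fluorescence over 15 min.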

Test [7] concerns Zika virus NS2B-NS3 protease (unlinked complex). In words: Primary screen GU Rhodamine qHTS for Zika virus inhibitors: Unlinked NS2B-NS3 protease assay (AID 1347159). Also: nearly all actives have a fitted effect of over 60% in size. The essentials: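 Percent inhibition derives from the 15-min fluorescence change (ex 480, em 540 nm), normalized to no-enzyme and no-inhibitor wells. Reactions contained 25 nM NS2B-NS3 complex and 1.5 microM substrate in 10 mM Tris-HCl pH 8.0.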

Test [8] has as its target Lysine-specific demethylase 5B (Homo sapiens) (UniProt Q9UGL1). In words: Optimization screen for KDM5B Histone Demethylases FDH coupled qHTS against the LOPAC library (AID 1347166). The essentials:
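KDM5BDeltaAP (200nM final) preincubated 10 min with compound, then 12.5uM H3K4Me3, 25uM a-ketoglutarate, ascorbate, Fe(II), NAD+ and FDH added; 50mM HEPES pH 7.5, 0.01% Tween-20. NADH fluorescence (340/450 nm) change over 30 min, room temperature.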

Test [9] in a line: qHTS to identify inhibitors of the type 1 interferon - major histocompatibility complex class I in skeletal muscle: primary screen against the NCATS LOPAC collection (AID 1347405).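 Also: lytic HiBiT luminescence reporting HLA-B protein level.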 The essentials: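 Immortalized human C25cl48 myoblasts with HiBiT knocked into endogenous HLA-B*08:01 were stimulated with 4.0 ng/ml IFN-beta and given compounds in a 7-point, 1:4.3 titration from 46 uM final; after 24 hrs, lytic HiBiT luminescence was read.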

Test [10] in a line: qHTS for inhibitors of adenylyl cyclases using a fission yeast platform: a pilot screen against the NCATS LOPAC library (AID 1347410). In short, it runs like this: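 GFP from fbp1-GFP reporter, read by Acumen laser cytometry, indicates AC inhibition in fission yeast expressing AC9, GNAS and PDE4D2. Cells grown 18 h in the dark at 30C with compounds, final up to 57 uM.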
Test [11] concerns the target Protein phosphatase 1D (Homo sapiens) (UniProt O15297). In words: Rhodamine-PBP qHTS Assay for Modulators of WT P53-Induced Phosphatase 1 (WIP1) (AID 1347425). In short, it runs like this: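 The read-out is the change in Rhodamine-PBP fluorescence (f1 - f0, ex 525/em 598 nm) as Pi is released, read each minute for 11 min. Final reaction: 5 nM WIP1, 10 uM phosphopeptide VEPPL-pS-QETFS, 10 uM Rh-PBP, 50 mM Tris-HCl pH 7.5, 30 mM MgCl2. Compound was preincubated with enzyme for 1 hour at room temperature.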

Sequence of Lysine-specific demethylase 5B (Homo sapiens) (Q9UGL1 whole entry, looked up): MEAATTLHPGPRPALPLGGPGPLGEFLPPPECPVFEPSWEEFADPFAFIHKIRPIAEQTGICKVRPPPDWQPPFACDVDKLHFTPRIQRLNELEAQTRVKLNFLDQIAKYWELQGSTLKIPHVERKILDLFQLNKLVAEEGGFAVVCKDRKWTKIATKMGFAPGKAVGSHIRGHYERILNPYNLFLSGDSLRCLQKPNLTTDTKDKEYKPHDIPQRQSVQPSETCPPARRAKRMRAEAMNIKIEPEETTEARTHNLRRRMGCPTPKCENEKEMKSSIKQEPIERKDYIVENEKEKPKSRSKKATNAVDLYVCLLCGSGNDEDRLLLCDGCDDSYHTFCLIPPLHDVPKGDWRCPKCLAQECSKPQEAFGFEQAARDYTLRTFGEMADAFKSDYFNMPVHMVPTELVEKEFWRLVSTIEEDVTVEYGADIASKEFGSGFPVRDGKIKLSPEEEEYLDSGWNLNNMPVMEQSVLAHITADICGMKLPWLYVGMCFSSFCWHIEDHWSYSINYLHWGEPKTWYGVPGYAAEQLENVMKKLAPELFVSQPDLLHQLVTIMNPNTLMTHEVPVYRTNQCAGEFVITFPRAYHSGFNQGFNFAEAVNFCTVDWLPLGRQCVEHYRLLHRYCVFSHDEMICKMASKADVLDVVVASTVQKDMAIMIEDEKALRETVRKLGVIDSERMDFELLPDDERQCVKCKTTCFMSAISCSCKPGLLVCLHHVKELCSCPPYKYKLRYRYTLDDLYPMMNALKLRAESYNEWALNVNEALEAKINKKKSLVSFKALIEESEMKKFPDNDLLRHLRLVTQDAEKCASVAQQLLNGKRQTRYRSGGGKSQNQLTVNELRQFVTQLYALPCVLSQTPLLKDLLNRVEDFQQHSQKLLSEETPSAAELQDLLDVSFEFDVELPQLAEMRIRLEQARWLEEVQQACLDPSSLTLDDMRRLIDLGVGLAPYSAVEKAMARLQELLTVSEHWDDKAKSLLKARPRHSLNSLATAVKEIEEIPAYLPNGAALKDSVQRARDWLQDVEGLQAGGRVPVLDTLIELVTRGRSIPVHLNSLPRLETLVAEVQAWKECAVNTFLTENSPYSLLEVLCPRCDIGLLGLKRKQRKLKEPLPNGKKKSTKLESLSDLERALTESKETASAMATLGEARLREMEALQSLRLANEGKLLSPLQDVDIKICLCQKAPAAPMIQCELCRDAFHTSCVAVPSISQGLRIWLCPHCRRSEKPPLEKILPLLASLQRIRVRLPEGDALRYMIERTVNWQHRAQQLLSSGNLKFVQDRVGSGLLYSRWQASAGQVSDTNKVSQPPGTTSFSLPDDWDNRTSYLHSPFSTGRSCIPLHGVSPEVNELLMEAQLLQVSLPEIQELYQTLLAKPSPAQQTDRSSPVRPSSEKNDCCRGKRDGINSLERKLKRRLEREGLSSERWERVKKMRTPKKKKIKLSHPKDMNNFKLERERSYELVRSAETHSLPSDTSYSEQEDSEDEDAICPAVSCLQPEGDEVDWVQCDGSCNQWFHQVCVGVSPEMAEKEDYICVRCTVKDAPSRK

On to `OC[C@H](Cc1ccccc1)Nc1nc(Oc2ccc3c(c2)CCC3)nc2c1ncn2Cc1ccc(-c2ccccc2)cc1`, for which the Potency entry in test [1] and in test [2] was “inactive” each time.

Take `Cc1cccc(-c2nn(C(=S)Nc3ccccc3)cc2-c2ccnc3ccccc23)n1`: the Potency result in test [1] and in test [2] was “inactive” throughout.

Take `CNC(=O)c1ccccc1Sc1ccc2c(/C=C/c3ccccn3)n[nH]c2c1`: the outcome in test [3] was inactive. Further, the Potency entry in [4] is “inactive”.

Regarding `Cc1cc2c(F)c(Oc3ncnn4cc(OC[C@@H](C)O)c(C)c34)ccc2[nH]1`, the Potency result in test [1] and in test [2] was “inactive” throughout.

As for `CN[C@@H](C)C(=O)N[C@H]1CCCC[C@H]2CC[C@@H](C(=O)N[C@@H](c3ccccc3)c3cn(CCCCc4ccc(CCCCn5cc([C@@H](NC(=O)[C@@H]6CC[C@@H]7CCCC[C@H](NC(=O)[C@H](C)NC)C(=O)N76)c6ccccc6)nn5)cc4)nn3)N2C1=O`, the Potency in [2] was 3.3 µM (active).

On to `c1ccc(-c2nn3c(c2-c2ccnc4cc(OCCN5CCOCC5)ccc24)CCC3)nc1`, for which the Potency result in test [1] and in test [2] was “inactive” throughout.

As to `Fc1ccc(Cl)cc1-c1nc(Nc2ccncc2)c2nccnc2n1`, the Potency result in test [1] and in [2] was “inactive” each time.

Consider `CCN(CC)CCCC(C)Nc1nc(C)cc(Nc2ccc3nc(C)cc(N)c3c2)n1` (stereo not given), for which the Potency entry in [1] and in test [2] was “inactive” throughout.

Turning to `CS(=O)(=O)Oc1ccc2c(NC(N)=O)c(C(=O)c3ccc(Cl)cc3Cl)oc2c1`, the Potency entry in test [1] and in test [2] was “inactive” throughout.

In the case of `Nc1ncnc2nc(-c3ccc(N4CCOCC4)nc3)cc(-c3cccc(Br)c3)c12`, the Potency entry in test [2] is “inactive”. Further, the compound was called inactive in [5].

Take `CCC(=O)N[C@H]1CC[C@H](C(=O)N(C)c2ccc(-c3nc4ccccc4o3)cc2)C1`: the Potency entry in test [2] is “inactive”.

For `CC[C@H](Nc1ncnc2nc[nH]c12)c1nc2cccc(F)c2c(=O)n1-c1ccccc1`, the Potency result in [6] and in test [2] was “inactive” in each case.

In the case of `Nc1nc2[nH]cc(CCc3ccc(C(=O)N[C@@H](CCC(=O)O)C(=O)O)cc3)c2c(=O)[nH]1`, the Potency entry in test [1] and in test [2] was “inactive” each time.

Consider `NC(=O)c1ccc(-c2nc(-c3ccc4c(c3)OCO4)c(-c3ccccn3)[nH]2)cc1`, for which the Potency result in test [2] is “inactive”.

Take `CS(=O)(=O)c1ccc(C(=O)Nc2ccc(Cl)c(-c3ccccn3)c2)c(Cl)c1`: the Potency result in test [7], in [6] and in [2] was “inactive” in each case.

`N=c1nc(N2CCCCC2)cc(N)n1O`: the compound was classed as inactive in [8], in test [3], in test [10], in test [11] and in test [5]. The Potency result in test [9] and in [4] was “inactive” throughout.

Turning to `CCN(c1ccccc1)c1cc(NC)[n+](C)c(C)n1`, the Potency entry in test [1] and in [2] was “inactive” each time.

As to `CCCn1c(=O)c2[nH]c(C34CC5CC3C[C@@H](C5)C4)nc2n(CCC)c1=O`, the Potency entry in test [1] and in test [2] was “inactive” throughout.

Consider `Cn1cc(-c2ccc3nnc(C(F)(F)c4ccc5ncccc5c4)n3n2)cn1`, for which the Potency result in test [7], in test [6] and in [2] was “inactive” each time.

Consider `S=C(NCc1ccc2c(c1)OCO2)N1CCN(c2ncnc3c2oc2ccccc23)CC1`, for which the Potency entry in test [7], in [6] and in test [2] was “inactive” each time.
